# Active and inactive are the calls of the source. The call rests on the fitted dose curve; in most records, active means well fitted curve in the direction sought with a large enough effect in the repeat runs; inconclusive means weak or mixed curves; inactive means flat fitted curve, though single readings scatter.
# Experiment: qHTS assay to test for compound auto fluorescence at 590 nm (red) in HepG2 cell free culture (AID 720684)
# Settings: cell-free medium autofluorescence, red 540/590 nm; series mostly up to 91.3 µM
# Text: U.S. Tox21 Program National Center for Advancing Translational Sciences [NCATS] NIH Chemical Genomics Center [NCGC] U.S. Environmental Protection Agency [EPA] National Institutes of Environmental Health Sciences [NIEHS] National Toxicology Program [NTP] U.S. Food and Drug Administration [FDA] Tox21 Assay Overview: Compound auto fluorescence often interferes with screening of the compound library against various biological targets and signaling pathways. Some of these compounds may have fluorophoric properties. Such properties may interfere with the assay outputs resulting in false positives and/or negatives. To decrease such complications and ensure the compound activities are relevant in terms of biological response, the Tox21 10K compound library was screened for auto fluorescence. From the fluorophores used as reporter signals in our screening assays, the auto fluorescence equivalencies of compounds against three fluorophores have been evaluated: Triamterene, Fluorescein and Rose Bengal sodium for blue, green and red fluorescence, respectively. The fluorescence intensities were measured using Excitation/Emission wavelengths at 405/460nm, 485/535nm and 540/590nm for blue, green and red labels, respectively. This assay includes the red fluorescence data.
# Tox21 Assay Protocol Summary: 5 uL of culture medium (MEM containing 10% FBS) per well was dispensed into black wall/clear bottom 1536-well plates using a Multidrop Combi Dispenser (ThermoFisher Scientific, Waltham, MA). After 23 nL compound or DMSO vehicle was transferred into assay plate by a pintool work station (Kalypsys, San Diego, CA), fluorescence intensities in the assay plates were measured by an Envision (PerkinElmer, Shelton, CT) plate reader using three labels for measuring blue, green and red fluorescence at […] 460, 535 and 590nm respectively.
row,Compound,outcome
1,CC(C)(C)c1cc(Cc2cc(C(C)(C)C)c(O)c(C(C)(C)C)c2)cc(C(C)(C)C)c1O,inactive
2,CCCCCCC=O,inactive
3,CCCCCCCC=O,inactive
4,CC(=O)OCc1ccccc1,inactive
5,C=C(C)[C@H]1CC=C(C)C(=O)C1,inactive
6,COc1ccc(N)c(C)c1,inactive
7,O=C1C(c2[nH]c3ccccc3c2O)=Nc2ccccc21,inactive
8,CCOC(=O)c1ccc(N)cc1,inactive
9,OCc1cccc(Oc2ccccc2)c1,inactive
10,CC(=O)Oc1ccc(C)cc1,inactive
11,O=C(O)Cn1c(=O)n(Cc2ccc(Br)cc2F)c(=O)c2ccc(Cl)cc21,inactive
12,O=S(=O)(O)c1ccc(N=Nc2c(O)ccc3cc(S(=O)(=O)O)ccc23)cc1,inactive
13,OCc1ccccc1,inactive
14,C=CCc1ccc(OC)c(OC)c1,inactive
15,CN(C)c1ccc(Cc2ccc(N(C)C)cc2)cc1,inactive
16,CCCCC(C=O)CC (stereo not given),inactive
17,CCNC(=S)NCC,inactive
18,CNC(=O)Oc1ccc2c(c1)[C@]1(C)CCN(C)[C@@H]1N2C,inactive
19,Nc1nc(N)nc(-c2ccccc2)n1,inactive
20,CC(C)(Oc1ccc(CCNC(=O)c2ccc(Cl)cc2)cc1)C(=O)O,inactive

row,Compound,outcome
1,OC1C(O)C(O)C(O)C(O)C1O (stereo not given),inactive
2,c1ccc(Oc2ccccc2)cc1,inactive
3,C[C@]12CCC(=O)C=C1CC[C@@H]1[C@@H]2[C@@H](O)C[C@@]2(C)[C@H]1CC[C@]2(O)C(=O)CO,inactive
4,O=C(O)c1ccc(S(=O)(=O)N(Cl)Cl)cc1,inactive
5,CN1C(=O)CC[C@H]1c1cccnc1,inactive
6,CC(C)(C#N)c1cc(Cn2cncn2)cc(C(C)(C)C#N)c1,inactive
7,COC(=O)c1cccnc1,inactive
8,CC(C)CC(C)O (stereo not given),inactive
9,NC(=S)NNC(N)=S,inactive
10,COc1ccc(CCC(C)=O)cc1,inactive
11,O=S(=O)(O)c1ccccc1,inactive
12,COc1ccc(OC)cc1,inactive
13,CCCCCC(=O)O,inactive
14,COC(=O)CCCC(=O)OC,inactive
15,CC(=O)OCc1ccco1,inactive
16,O=[N+]([O-])c1ccc2nc[nH]c2c1,inactive
17,C[C@]12CC[C@@H]3c4ccc(O)cc4CC[C@H]3[C@@H]1C[C@@H](O)[C@@H]2O,inactive
18,C=C(C)C(=O)OCC(C)C,inactive
19,O=C(O)c1ccc(C(=O)O)c(C(=O)O)c1,inactive
20,CCCCCCCO,inactive
